For eight compounds, outcome and AC50 results are on record in PubChem BioAssay (EPA / NIEHS).

Activity calls are given as the source filed them. Rule for the calls: active = hit-call score of the fitted dose curve at least 0.9, where 1 is the maximum; inactive = score below 0.9.

Assay [1] is described as follows: APR_HepG2_CellLoss_72hr: Apredica 72-hour HepG2 Assay for Cell Loss (AID 2282915). As to conditions: high-content imaging. The gist of the method: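 HepG2 cells exposed 72 h to compound at 0.39–200 uM (10 concentrations, duplicate) in 0.5% DMSO. Fixed with 3.7% formaldehyde and Hoechst 33342-stained. Imaged at 20x; nuclear count gives cell number, fitted bidirectionally versus DMSO.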

A short description of assay [2]: APR_HepG2_P-H2AX_72hr: Apredica 72-hour HepG2 Assay for H2AX Phosphorylation (AID 2282916).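 Note: phospho-histone H2A.x immunostain intensity per cell marking DNA damage.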 The note with it: imaging, actives raise or lower the signal. Put shortly:
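HepG2 cells treated 72 h at 0.39–200 uM, 0.5% DMSO final, duplicates. Formaldehyde-fixed, Triton-permeabilised, immunostained for phospho-H2A.x with Hoechst; fluorescence imaged at 20x, bidirectional fit versus DMSO.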

Assay [3] can be described thus: APR_HepG2_MitoMembPot_72hr: Apredica 72-hour HepG2 Assay for Mitochondrial Membrane Potential (AID 2282917). The note with it: imaging, actives raise or lower the signal. Put shortly:
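HepG2 cells dosed 72 hr with compound at 0.39–200 uM in duplicate, 0.5% v/v DMSO final. Mitochondria stained with 250 nM MitoTracker Red CMXRos for 30 min before formaldehyde fixation, imaged by high-content fluorescence; bidirectional fit versus DMSO.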

Assay [4] in a line: APR_HepG2_MitoticArrest_72hr: Apredica 72-hour HepG2 Assay for Mitotic Arrest (AID 2282918). As to conditions: high-content imaging, actives raise or lower the signal. The gist of the method:
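HepG2 cells treated 72 h at 0.39–200 uM, 0.5% DMSO final; formaldehyde-fixed, stained with Hoechst 33342 and phospho-histone H3 antibody, imaged by high-content fluorescence; bidirectional fit versus DMSO.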

A short description of assay [5]: APR_HepG2_MicrotubuleCSK_72hr: Apredica 72-hour HepG2 Assay for Microtubule CSK Stabilty (AID 2282919). The note with it: HepG2 microtubule cytoskeleton, high-content imaging, actives raise or lower the signal. The gist of the method: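 HepG2 cells were exposed 72 hr to compound at 0.39–200 uM in duplicate (0.5% DMSO final), then fixed and permeabilized. Alpha-tubulin immunofluorescence was imaged by high-content microscopy, with bidirectional fitting against DMSO and taxol as positive control.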

Assay [6] is described as follows: APR_HepG2_P-H2AX_24hr: Apredica 24-hour HepG2 Assay for H2AX Phosphorylation (AID 2282920). As to conditions: high-content imaging, actives raise or lower the signal. The gist of the method: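 HepG2 cells dosed 24 h at 0.39–200 uM (10 points, duplicate, 0.5% DMSO final). Formaldehyde-fixed and permeabilized, then immunostained for phospho-H2A.x with Hoechst. Fluorescence quantified by high-content imaging, fitted bidirectionally versus DMSO.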

Assay [7] in a line: APR_HepG2_StressKinase_72hr: Apredica 72-hour HepG2 Assay for Stress Kinase (AID 2282921). As to conditions: HepG2 stress kinase (phospho-c-Jun) imaging, actives raise or lower the signal. Put shortly:
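HepG2 cells treated 72 hr with 0.39–200 uM compound, 0.5% v/v DMSO, duplicate wells. After formaldehyde fixation and Triton permeabilization, stained with anti-phospho-c-Jun (1:500) and Cy3 secondary, imaged at 20x. Fitted in both directions against DMSO.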

The nature of assay [8]: APR_HepG2_StressKinase_24hr: Apredica 24-hour HepG2 Assay for Stress Kinase (AID 2282922). As to conditions: HepG2 stress kinase (phospho-c-Jun) imaging, actives raise or lower the signal. Put shortly:
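HepG2 cells exposed 24 h to 0.39–200 uM compound in duplicate (0.5% v/v DMSO final). Cells fixed in 3.7% formaldehyde, permeabilized and immunostained for phospho-c-Jun; read by high-content fluorescence imaging, fitted bidirectionally against DMSO.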

Assay [9] is described as follows: APR_HepG2_p53Act_72hr: Apredica 72-hour HepG2 Assay for p53 Activation (AID 2282923).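 Note: average cellular p53 protein immunofluorescence intensity in HepG2 cells.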 As to conditions: high-content imaging, actives raise or lower the signal. The gist of the method: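 HepG2 cells exposed 72 h to 0.39–200 uM in 0.5% DMSO, duplicates. Fixed, permeabilized cells immunostained for p53 (Cy5) with Hoechst; imaged at 20x, fluorescence analyzed bidirectionally against DMSO.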

The nature of assay [10]: APR_HepG2_MitoMass_72hr: Apredica 72-hour HepG2 Assay for Mitochondrial Mass (AID 2282924).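 Note: MitoTracker Red CMXRos stain intensity per cell imaged as mitochondrial mass.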 The note with it: high-content imaging, actives raise or lower the signal. Put shortly:
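HepG2 cells dosed 72 hr at 0.39–200 uM (0.5% DMSO), in duplicate. MitoTracker Red CMXRos 250 nM loaded 30 min before formaldehyde fixation; high-content fluorescence imaging, bidirectional fit versus DMSO.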

Assay [11] can be described thus: ATG_CRE_CIS: Attagene CIS-FACTORIAL HepG2 Assay for human cAMP Responsive Element (CRE) binding protein 3 (AID 2282926). The note with it: HepG2 CRE cis-reporter, Attagene multiplexed mRNA; actives raise or lower the signal. Put shortly:
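HepG2 cells transiently transfected with cis-element-driven multiple reporter transcription units; CRE reporter mRNA measured 24 h after dosing by RT-PCR, 6-FAM labelling, HpaI digestion and capillary electrophoresis. Bidirectional fit versus DMSO baseline.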

The target of assay [12] is CCAAT/enhancer-binding protein beta (Homo sapiens) (UniProt P17676). Put plainly: ATG_C_EBP_CIS: Attagene CIS-FACTORIAL HepG2 Assay for human CCAAT/Enhancer Binding Protein (C/EBP) beta (AID 2282927). As to conditions: HepG2 Attagene cis-factorial transcription factor reporter; actives raise or lower the signal. Put shortly:
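Transiently transfected HepG2 (MRTU library, endogenous TF-driven promoters); 24 h dosing; total RNA → oligo(dT) RT → PCR → 6-FAM primer extension → HpaI digest → CE; fit bidirectionally vs DMSO.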

Assay [13] can be described thus: ATG_CMV_CIS: Attagene CIS-FACTORIAL HepG2 Assay for human CMV (Internal Marker) (AID 2282928).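 Note: endpoint acts as a background internal control marker rather than a target.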 The note with it: HepG2 CMV promoter reporter, transcription factor profiling; actives raise or lower the signal. Put shortly:
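Cell system: HepG2, transiently transfected multiple reporter units under cis promoters. Exposure: 24 h. Detection: RT-PCR, FAM labeling, HpaI digestion, capillary electrophoresis. Analysis: bidirectional, DMSO baseline.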

A short description of assay [14]: ATG_DR4_LXR_CIS: Attagene CIS-FACTORIAL HepG2 Assay for human Liver X Receptor (LXR), DR4 submotif (AID 2282929). As to conditions: HepG2 Attagene DR4 cis-reporter, mRNA transcription; actives raise or lower the signal. Put shortly: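 HepG2 cells were transiently transfected with multiple cis-regulated reporter units and dosed for 24 hours. The DR4 reporter mRNA was quantified by RT-PCR, 6-FAM labelling and capillary electrophoresis. Bidirectional fits used DMSO as baseline.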

Assay [15] concerns the target Aryl hydrocarbon receptor (Homo sapiens) (UniProt P35869). Put plainly: ATG_Ahr_CIS: Attagene CIS-FACTORIAL HepG2 Assay for human Aryl Hydrocarbon Receptor (Ahr) (AID 2282930). The note with it: HepG2 AhR cis-factorial reporter transcription; actives raise or lower the signal. Put shortly: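 Read-out: reporter mRNA quantified by RT-PCR with fluorescent primer extension and capillary electrophoresis. Human HepG2 liver cells carried transfected cis-promoter reporter units and were exposed to chemical for 24 h; gain or loss fitted relative to DMSO.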

A short description of assay [16]: ATG_AP_1_CIS: Attagene CIS-FACTORIAL HepG2 Assay for human Activator Protein 1 (AP-1) (AID 2282931). The note with it: HepG2 Attagene cis-factorial AP-1 reporter mRNA; actives raise or lower the signal. Put shortly: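 HepG2 cells transiently transfected with cis-element-driven reporter transcription units, dosed for 24 hours. Reporter mRNA measured by RT-PCR, 6-FAM labelling, HpaI digestion and capillary electrophoresis. Bidirectional fitting against DMSO baseline.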

Assay [17] can be described thus: ATG_AP_2_CIS: Attagene CIS-FACTORIAL HepG2 Assay for human Activator Protein 2 (AP-2) (AID 2282932). As to conditions: HepG2 AP-2 cis-reporter, Attagene transcription factor profiling; actives raise or lower the signal. Put shortly:
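HepG2 cells transiently transfected with cis-element reporter units and exposed for 24 h. Reporter mRNA measured by RT-PCR, FAM labelling, HpaI digestion and capillary electrophoresis. Changes in either direction fitted relative to DMSO.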

Assay [18] in a line: ATG_BRE_CIS: Attagene CIS-FACTORIAL HepG2 Assay for human Bone Morphogenetic Protein (BMP) Response Element (BRE) (AID 2282933). As to conditions: HepG2 BMP response element reporter, Attagene transcription factor profiling; actives raise or lower the signal. The gist of the method: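 Read-out: reporter mRNA induction quantified by RT-PCR and capillary electrophoresis after 24 h chemical exposure of transfected HepG2 cells. Endogenous factor activity on the BMP response element; gain or loss fitted against DMSO baseline.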

Assay [19] addresses Retinoic acid receptor alpha (Homo sapiens) (UniProt P10276). Put plainly: ATG_DR5_RAR_CIS: Attagene CIS-FACTORIAL HepG2 Assay for human Retinoic Acid Receptor Alpha (RARE), DR5 submotif (AID 2282934). The note with it: HepG2 Attagene cis-factorial RARE DR5 reporter, mRNA; actives raise or lower the signal. Put shortly: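 Read-out: DR5-driven reporter transcript measured by RT-PCR, 6-FAM primer extension, HpaI digest and capillary electrophoresis. Human HepG2 liver cells carry transiently transfected cis-element reporter constructs; dosing lasts 24 h. Gain or loss of signal fitted against DMSO baseline.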

Chain of CCAAT/enhancer-binding protein beta (Homo sapiens) (P17676 whole entry, looked up): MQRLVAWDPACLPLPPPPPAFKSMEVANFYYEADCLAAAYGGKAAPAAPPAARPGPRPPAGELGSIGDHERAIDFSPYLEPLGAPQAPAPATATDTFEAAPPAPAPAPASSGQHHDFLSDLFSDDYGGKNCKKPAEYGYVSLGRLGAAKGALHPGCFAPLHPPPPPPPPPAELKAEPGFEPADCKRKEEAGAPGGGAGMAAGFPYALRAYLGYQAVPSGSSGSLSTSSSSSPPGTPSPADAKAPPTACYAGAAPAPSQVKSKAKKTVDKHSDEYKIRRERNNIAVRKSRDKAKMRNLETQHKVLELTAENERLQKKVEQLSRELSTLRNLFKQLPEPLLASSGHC
Chain of Aryl hydrocarbon receptor (Homo sapiens) (P35869 whole entry, looked up): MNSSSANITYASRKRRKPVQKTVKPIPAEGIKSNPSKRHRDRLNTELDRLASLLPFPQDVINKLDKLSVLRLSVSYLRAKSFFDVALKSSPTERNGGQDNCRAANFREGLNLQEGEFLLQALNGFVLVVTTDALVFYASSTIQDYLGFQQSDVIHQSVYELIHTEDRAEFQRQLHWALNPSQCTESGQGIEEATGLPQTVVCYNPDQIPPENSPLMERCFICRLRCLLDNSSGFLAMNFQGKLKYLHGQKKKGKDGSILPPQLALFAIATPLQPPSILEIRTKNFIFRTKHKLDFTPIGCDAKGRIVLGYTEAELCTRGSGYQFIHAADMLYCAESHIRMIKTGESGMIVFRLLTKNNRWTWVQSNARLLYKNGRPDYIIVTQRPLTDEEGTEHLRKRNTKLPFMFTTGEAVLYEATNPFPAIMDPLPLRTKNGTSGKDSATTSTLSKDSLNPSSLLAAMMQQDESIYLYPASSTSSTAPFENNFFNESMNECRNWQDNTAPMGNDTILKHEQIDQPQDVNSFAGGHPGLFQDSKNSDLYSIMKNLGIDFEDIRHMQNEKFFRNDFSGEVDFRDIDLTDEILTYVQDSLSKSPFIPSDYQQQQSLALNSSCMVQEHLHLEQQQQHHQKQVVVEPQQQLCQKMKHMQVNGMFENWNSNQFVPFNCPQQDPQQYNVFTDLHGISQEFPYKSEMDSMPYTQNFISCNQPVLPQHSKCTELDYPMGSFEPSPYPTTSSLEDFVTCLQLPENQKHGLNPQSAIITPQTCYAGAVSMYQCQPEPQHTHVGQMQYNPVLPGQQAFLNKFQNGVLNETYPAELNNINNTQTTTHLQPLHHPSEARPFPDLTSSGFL
Chain of Retinoic acid receptor alpha (Homo sapiens) (P10276 whole entry, looked up): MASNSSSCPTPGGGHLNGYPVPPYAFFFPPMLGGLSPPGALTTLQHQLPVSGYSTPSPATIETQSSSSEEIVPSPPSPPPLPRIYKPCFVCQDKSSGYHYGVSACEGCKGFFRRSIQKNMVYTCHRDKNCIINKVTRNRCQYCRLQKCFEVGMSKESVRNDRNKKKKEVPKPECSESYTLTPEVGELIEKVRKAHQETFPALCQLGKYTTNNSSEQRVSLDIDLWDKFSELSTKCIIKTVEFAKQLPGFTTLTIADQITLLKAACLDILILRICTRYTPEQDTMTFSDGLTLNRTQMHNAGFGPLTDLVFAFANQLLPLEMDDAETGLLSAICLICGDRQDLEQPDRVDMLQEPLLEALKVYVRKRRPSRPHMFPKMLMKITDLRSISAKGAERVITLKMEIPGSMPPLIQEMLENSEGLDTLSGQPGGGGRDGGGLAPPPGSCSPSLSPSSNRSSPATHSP

With `CCCCCCOCCO`, the result in [1], in assay [2], in [3], in assay [4], in assay [5] and in [6] was inactive. The compound was classed as inactive in assay [7], in [8], in assay [9], in [10], in assay [11] and in assay [12]. Further, the compound was called inactive in assay [13], in assay [14], in assay [15], in assay [16], in assay [17] and in [18].

On to `Cc1ccc(C(C)C)c(O)c1`, for which the result in assay [1], in [2], in assay [3], in assay [4], in assay [5] and in [6] was inactive. For the same compound, the result in [7], in [8], in [9], in assay [10], in assay [11] and in assay [12] was inactive. Moreover, the call in assay [13], in assay [14], in assay [15], in [16], in [17] and in assay [18] was inactive.

Consider `CN1CCCC1=O`, for which the compound was called inactive in assay [1], in [2], in assay [3], in [4], in assay [5] and in assay [6]. The result in assay [7], in assay [8], in assay [9], in assay [10], in assay [11] and in [12] was inactive. The outcome in assay [14], in assay [15], in assay [16] and in [18] was inactive.

As to `CNC(=O)[C@H]1O[C@@H](n2cnc3c(NCc4cc(Cl)ccc4OCc4cc(C)no4)ncnc32)[C@H](O)[C@@H]1N`, the call in [1], in [2], in assay [3], in [4], in assay [5] and in assay [6] was inactive. For the same compound, the compound was classed as inactive in [7], in [8], in [9], in assay [10], in assay [11] and in assay [12]. Further, the outcome in [14], in assay [15], in assay [16], in assay [17] and in [18] was inactive.

As for `CC1(C)CC(N=C=O)CC(C)(CN=C=O)C1` (stereo unspecified), the outcome in assay [1], in [3], in [5], in assay [7], in [8] and in assay [9] was inactive. The outcome in [10], in [11], in assay [12], in assay [14], in assay [15] and in assay [16] was inactive. Further, the call in assay [18] and in assay [19] was inactive. The AC50 in [2] was 101 µM (active); in assay [4] it was 93.1 µM (active); in assay [6] it was 101 µM (active).

In the case of `CCCCCCCC=O`, the compound was called inactive in assay [1], in assay [2], in assay [3], in assay [4], in assay [5] and in assay [6]. Moreover, the result in assay [7], in [8], in [9], in [10], in [11] and in [12] was inactive. The call in assay [14], in assay [15], in [16] and in assay [17] was inactive.

With `Cc1oc(-c2ccccc2)nc1CCOc1cccc2c1ccn2CCC(=O)O`, the compound was called inactive in [1], in [2], in [3], in [4], in [5] and in [6]. Further, the compound was called inactive in assay [7], in [8], in assay [9], in [10], in assay [11] and in assay [12]. Also, the call in [15], in assay [16], in [17] and in assay [18] was inactive. Further, in assay [14], the AC50 is 19.8 µM (active).

Regarding `COc1cc(S(=O)(=O)O)c(C)cc1N=Nc1c(O)ccc2cc(S(=O)(=O)O)ccc12`, the result in assay [1], in [2], in assay [3], in assay [4], in assay [5] and in [6] was inactive. For the same compound, the compound was classed as inactive in assay [7], in assay [8], in assay [9], in [10], in assay [11] and in [12]. Moreover, the compound was classed as inactive in [13], in assay [14], in [15], in assay [16] and in [18].
